# From PubChem BioAssay (Tox21)
# A number with no mark means an inactive call. Inconclusive results are not listed. Where a call stands in place of a potency, no number is given. Activity calls are given as the source filed them. Unless noted, calls follow the shape of the dose curve; as a rule, active = well fitted curve in the direction sought with a large enough effect in the repeat runs; inconclusive = weak or mixed curves; inactive = no such curve, though single readings can be large; an effect the other way counts as inactive or inconclusive.
# Tests used:
# [1] = qHTS assay for small molecules that induce genotoxicity in human embryonic kidney cells expressing luciferase-tagged ATAD5 (AID 651632); also: nearly all actives have a fitted effect of over 15% in size; also: potency is read from the fitted curve at half-maximal effect
# Summary of the method: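 Genotoxicity read-out via ATAD5-luciferase: HEK293T cells, 16 hr compound incubation at 37C, Amplite detection.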
# [2] = qHTS assay for small molecule agonists of the p53 signaling pathway - cell viability (AID 651633; calls by dose curve;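 also: p53RE-bla HCT reporter cells with a stable beta-lactamase p53 reporter; series mostly up to about 83 µM; nearly all actives have a fitted effect of over 30% in size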)
# Summary of the method: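 p53RE-bla cells, seeded at 4,000 per well and rested 5 h at 37 C/5% CO2, received compounds in DMSO for 16 h at 37 C. CellTiter-Glo was then added, and luminescence was read after 30 min at room temperature to gauge cytotoxicity.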
# [3] = qHTS assay for small molecules that induce genotoxicity in human embryonic kidney cells expressing luciferase-tagged ATAD5 - cell viability (AID 651634; calls by dose curve; also: nearly all actives have a fitted effect of over 25% in size; also: potency is read from the fitted curve at half-maximal effect)
# Summary of the method: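 Live-cell protease activity (CellTiter-Fluor, fluorescence) indicates viability. HEK293T cells with luciferase-tagged ATAD5; 15.5 hr compound treatment at 37C.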
# [4] = qHTS assay for small molecule disruptors of the mitochondrial membrane potential - cell viability (AID 720634; calls by dose curve;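 also: human HepG2 liver cancer cells; series mostly up to about 83 µM; nearly all actives have a fitted effect of over 20% in size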)
# Summary of the method: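 Human hepatoma HepG2 cells were treated for 1 hr with test chemicals, then given m-MPI dye and CellTiter-Glo. Cell viability reflects luminescence proportional to cellular ATP.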
# [5] = qHTS assay for small molecule disruptors of the mitochondrial membrane potential (AID 720635); also: potency is read from the fitted curve at half-maximal effect
# Summary of the method: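 HepG2 cells (2,000/well) attached overnight at 37C, then took compound for 1 hr at 37C, 5% CO2. Mito-MPS dye was added for 30 min; fluorescence was read at 490/535 nm (monomers) and 540/590 nm (aggregates).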
# [6] = qHTS assay to test for compound auto fluorescence at 590 nm (red) in HepG2 cells (AID 720674)
# Summary of the method: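 Intrinsic compound fluorescence in the red window (Ex/Em 540/590 nm) is measured in attached HepG2 cells exposed for 1 hr, DMSO vehicle as baseline, benchmarked to Rose Bengal sodium.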
# [7] = qHTS assay to test for compound auto fluorescence at 535 nm (green) in HepG2 cells (AID 720675)
# [8] = qHTS assay to test for compound auto fluorescence at 590 nm (red) in HEK293 cells (AID 720679)
# Summary of the method: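 Red-channel autofluorescence (Ex/Em 540/590 nm; Rose Bengal sodium reference) was measured after overnight 37C, 5% CO2 exposure of attached HEK293 cells, 2,000 per well in medium with 10% dialyzed FBS.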
# [9] = qHTS assay to test for compound auto fluorescence at 460 nm (blue) in HEK293 cells (AID 720678)
# Summary of the method: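 Blue-channel (Ex/Em 405/460 nm) intensity measured in HEK293 cultures after overnight compound exposure at 37C; signal expressed relative to triamterene. Cells plated 2,000 per well in 10% dialyzed FBS medium and allowed 4-5 hr to attach.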
SMILES,Potency [1],Potency [2],Potency [3],Potency [4],Potency [5],outcome [6],outcome [7],outcome [8],Potency [9],"fluorescence, relative to Rose Bengal [6]","fluorescence, % of fluorescein control [7]","fluorescence, % of fluorescent control [8]","fluorescence, % of triamterene [9]"
COC(=O)c1ccc(C(=O)OC)c(C(=O)OC)c1,inactive,inactive,inactive,inactive,inactive,inactive,inactive,inactive,,,,,
CCCCCC[C@@H](CCC)C(=O)O,inactive,inactive,inactive,inactive,inactive,inactive,inactive,inactive,inactive,,,,
O=Cc1ccccc1[N+](=O)[O-],inactive,inactive,inactive,inactive,,inactive,inactive,inactive,inactive,,,,
CC(C)c1ccc2oc3nc(N)c(C(=O)O)cc3c(=O)c2c1,4.73 µM (active),inactive,inactive,inactive,,inactive,inactive,inactive,inactive,,,,
CCN1CCN(c2cc3c(cc2F)c(=O)c(C(=O)O)cn3C2CC2)CC1,inactive,inactive,inactive,inactive,,inactive,inactive,inactive,inactive,,,,
CC(C)(O)Cc1ccccc1,inactive,inactive,inactive,inactive,inactive,inactive,inactive,inactive,inactive,,,,
CC1=CC(=O)CCC1,inactive,inactive,inactive,inactive,inactive,inactive,inactive,inactive,,,,,
C1C2OC2C2C1C1CC2C2OC12 (stereo not drawn),inactive,inactive,inactive,inactive,inactive,inactive,inactive,inactive,inactive,,,,
CC(C)=CC(=O)O,inactive,inactive,inactive,inactive,inactive,inactive,inactive,inactive,inactive,,,,
C=C[Si](OC)(OC)OC,inactive,inactive,inactive,inactive,inactive,inactive,inactive,inactive,inactive,,,,
NC(N)=NS(=O)(=O)c1ccc(N)cc1,inactive,inactive,inactive,inactive,inactive,,,,,-0.133% [at 18.6 µM],0.0157% [at 18.6 µM],0.29% [at 18.6 µM],
CCCCCCCCCCCCCCC,inactive,inactive,inactive,inactive,inactive,inactive,inactive,inactive,inactive,,,,
Nc1[nH]c(=O)ncc1F,inactive,inactive,inactive,inactive,inactive,,,,,-0.615% [at 18.6 µM],0.005% [at 18.6 µM],0.0902% [at 18.6 µM],0.082% [at 18.6 µM]
O=C(O)Cc1cc(I)c(Oc2cc(I)c(O)c(I)c2)c(I)c1,inactive,,,inactive,,inactive,inactive,inactive,inactive,,,,
CC(CCO)CCCC(C)(C)O (stereo not drawn),inactive,inactive,inactive,inactive,,inactive,inactive,inactive,,,,,
CCCOc1ccccc1-c1nc2n[nH]nc2c(=O)[nH]1,inactive,inactive,inactive,inactive,,inactive,inactive,inactive,inactive,,,,
COc1nc(C)nc(N)n1,inactive,inactive,inactive,inactive,,inactive,inactive,inactive,inactive,,,,
COC(=O)C1=C(C)NC(C)=C(C(=O)OCC(C)=O)C1c1ccccc1[N+](=O)[O-] (stereo not drawn),inactive,,23.7 µM (active),inactive,9.44 µM (active),inactive,inactive,inactive,inactive,,,,
Nc1ccn(C2CO[C@H](CO)O2)c(=O)n1 (stereo partly drawn),inactive,inactive,inactive,inactive,,inactive,inactive,inactive,inactive,,,,
C1CCCCCCCCCCC1,inactive,inactive,inactive,inactive,,,,,,-0.0148% [at 18.6 µM],-0.001% [at 18.6 µM],-0.0949% [at 18.6 µM],-0.115% [at 18.6 µM]
Cn1cnc2c(=O)[nH]c(N)nc21,inactive,inactive,inactive,inactive,,inactive,inactive,inactive,inactive,,,,
CC(C)CCOC(=O)CC(C)C,inactive,inactive,inactive,inactive,,inactive,inactive,inactive,inactive,,,,
CC1(C)SC(C)(C)SC(C)(C)S1,inactive,,inactive,inactive,inactive,inactive,inactive,inactive,inactive,,,,
